# CBX7 inh – blocks human CBX7 binding to H3K27me3 peptide; O95931; AlphaScreen His6-CBX7 / biotin-H3K27me3 peptide binding; stronger effect = lower value; normalised signal (fraction of DMSO) (test concentration not listed); actives 1.1% (n = 66,000); AID 1224903; in the data active = normalised signal below about 0.5
# Target sequence (O95931 whole entry, looked up): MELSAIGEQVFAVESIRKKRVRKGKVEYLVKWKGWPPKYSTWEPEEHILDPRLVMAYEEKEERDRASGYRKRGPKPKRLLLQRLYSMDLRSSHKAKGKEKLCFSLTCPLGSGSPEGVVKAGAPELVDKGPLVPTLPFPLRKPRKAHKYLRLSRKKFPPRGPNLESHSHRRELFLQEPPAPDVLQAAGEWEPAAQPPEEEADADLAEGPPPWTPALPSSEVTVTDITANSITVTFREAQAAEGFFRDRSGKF
# * hit, by the source's call. The sample as a whole holds a higher share of hits than the screen did.
SMILES,CBX7 inh
Cc1ccc(-n2nnnc2C2(NCCc3c(C)[nH]c4c(Cl)c(Cl)ccc34)CCCCC2)cc1,0.73
COc1ccc2[nH]c(C)c(CCNCC(C)(C)C)c2c1,1.1
CCCCc1nc2ccccc2c(=O)n1-c1ccc(OC)cc1,1.1
Cc1ccccc1-n1nnnc1C1(NCCc2c(C)[nH]c3ccccc23)CCCCC1,0.49*
CC1N=C(c2ccccc2)c2cc(Cl)ccc2N(CC(=O)Nc2ccc(N(C)C)cc2)C1=O (centres undefined),0.52
CC1N=C(c2ccccc2F)c2cc(Cl)ccc2N(CC(=O)Nc2ccc(N(C)C)cc2)C1=O (centres undefined),0.27*
COc1ccc(CCNCc2ccccn2)cc1OC,0.27*
COc1ccc(-c2nc3ccccc3c(=O)n2-c2cc(C)ccn2)cc1,0.98
COc1ccc2[nH]c(C)c(CCNCc3cccnc3)c2c1,1.1
O=C(CN1CC(c2ccccc2)CC1=O)NCc1ccc(F)cc1Cl (centres undefined),1
CSc1cccc(NC(=O)CN2C(=O)CN=C(c3ccccc3)c3cc(Br)ccc32)c1,0.73
Cc1cc(N2CCN(C)CC2)nc2cc(O)ccc12,0.98
CNc1ccc(Br)cc1C(=O)c1ccccc1Cl,1.1
CC1N=C(c2ccccc2)c2cc(Cl)ccc2N(CC(=O)Nc2cccc(C(F)(F)F)c2)C1=O (centres undefined),0.86
CCOC(=O)C1(c2ccccc2)CCN(CC(=O)Nc2cccc(Cl)c2)CC1,0.35*
CCN1CCN(C(=O)Cc2c(C(=O)O)[nH]c3ccc(Cl)cc23)CC1,1.1
CCOC(=O)C1(c2ccccc2)CCN(CC(=O)Nc2ccc(F)cc2)CC1,1.1
N#Cc1ccc(C(=O)Nc2cc(Br)ccc2C(=O)c2ccccc2Cl)cc1,0.99
COc1ccc(Cl)cc1-n1c(/C=C\c2ccccc2F)nc2ccccc2c1=O,1
COc1ccc(NC(=O)C2c3cc(OC)c(OC)cc3C(=O)N3CCCCC23)cc1Cl (centres undefined),1.2

# Compound activity from PubChem BioAssay.
